The structures appear in SMILES notation. Records with an inconclusive call do not appear. A call without a number means that no potency is given here. Active and inactive are the calls of the source. Calls come from the whole dose curve; as a rule, active = well fitted cell-killing curve with a large enough effect in the repeat runs; inconclusive = weak or mixed curves, or effect the other way; inactive = flat fitted curve, though single readings scatter.
Potency is the fitted concentration of half-maximal effect.

A short description of the assay: cAMP Responsive Elements (CRE) small molecule antagonists, cell-based qHTS assay: qHTS cell viability counter screen (AID 2060913). Note: nearly all actives have a fitted effect of over 40% in size. The note with it: CRE-bla HEK293T viability, CellTiter-Glo luminescence, 5 h; series mostly up to 92.4 µM. The gist of the method:
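HEK293T CRE-bla, 2,000 cells/well, 18 h preincubation; cpd in DMSO + NKH477 0.25 uM final, 3 h 37 C/5% CO2; LiveBLAzer 2 h RT, then CellTiter-Glo 30 min RT, luminescence.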
(qHTS replaces the single test concentration by a dilution series.)
As to `CCCCCN=C(N)N/N=C/c1c[nH]c2ccc(OC)cc12`, the Potency was 29.8 µM (active).

Consider `CCCC(=O)c1cc(O)c(O)cc1O`, for which the Potency entry is “inactive”.

As to `CCCCNC(=S)NCCCC`, the Potency entry was “inactive”.

Take `CCCN(CCc1cccs1)[C@H]1CCc2c(O)cccc2C1`: the Potency result was “inactive”.

Regarding `Cc1cccc2nccnc12`, the Potency result is “inactive”.

As to `CC(C)CC(C)(N)C#N` (stereo not given), the Potency entry is “inactive”.

With `CC(C)(C)c1nnc(NS(=O)(=O)c2ccccc2)s1`, the Potency result is “inactive”.

Take `CC(C)(C)NC(=O)[C@@H]1C[C@@H]2CCCC[C@@H]2CN1C[C@@H](O)[C@H](Cc1ccccc1)NC(=O)[C@H](CC(N)=O)NC(=O)c1ccc2ccccc2n1`: the Potency was 61.9 µM (active).

With `CO[C@@]12[C@H](COC(N)=O)C3=C(C(=O)C(C)=C(N)C3=O)N1C[C@@H]1N[C@@H]12`, the Potency entry is “inactive”.

In the case of `Cc1ccc(C)c(O)c1`, the Potency entry is “inactive”.

Regarding `O=C(Oc1ccccc1)Oc1ccccc1`, the Potency entry was “inactive”.

Take `CC(C)(C)c1ccc(OC2CCCCC2O)cc1` (stereo not given): the Potency result was “inactive”.

In the case of `O=C(O)c1cc(Cl)cc(Cl)c1O`, the Potency result was “inactive”.

Turning to `OC1(c2ccc(Cl)c(C(F)(F)F)c2)CCN(CCCC(c2ccc(F)cc2)c2ccc(F)cc2)CC1`, the Potency was 29.8 µM (active).

Consider `Cn1c(N)nc2nc[nH]c2c1=O`, for which the Potency entry is “inactive”.

For `CCOC(=O)Cn1cccc1-c1nc(-c2ccc(OC)cc2)c(-c2ccc(OC)cc2)s1`, the Potency result was “inactive”.

For `CC(=O)c1ccccc1[N+](=O)[O-]`, the Potency entry was “inactive”.

For the molecule `CCC(=O)Oc1ccc2c(c1)CC[C@@H]1[C@@H]2CC[C@@]2(C)[C@H]1C[C@@H](OC(=O)CC)[C@@H]2OC(=O)CC`, the Potency entry is “inactive”.

As to `COCCc1ccc(OCC(O)CNC(C)C)cc1` (stereo not given), the Potency entry was “inactive”.

For `CCN(CC)C(=O)N(CC)CC`, the Potency result was “inactive”.

For `C[Si](NC1CCCCC1)(NC1CCCCC1)NC1CCCCC1`, the Potency entry is “inactive”.

Take `N#Cc1ccc(C(=O)O)cc1`: the Potency result was “inactive”.

In the case of `CC/C=C\CCOC(=O)c1ccccc1`, the Potency entry is “inactive”.

Take `CCN(CCO)c1cccc(C)c1`: the Potency result is “inactive”.

`CCCCCCCCCc1ccc(OCCOCCO)cc1`: the Potency is 22.8 µM (active).

For the molecule `CCC(C)c1nccnc1OC` (stereo not given), the Potency entry is “inactive”.

On to `CCN(CC)c1ccc(C(=C2C=CC(=[N+](CC)CC)C=C2)c2ccc(S(=O)(=O)O)cc2S(=O)(=O)[O-])cc1`, for which the Potency is 27.3 µM (active).

Regarding `Nc1nc(-c2ccccc2)cs1`, the Potency result is “inactive”.

As for `CC(C)(C)c1cc(C=O)cc(C(C)(C)C)c1O`, the Potency entry is “inactive”.

Turning to `CCCCC(=O)O[C@]1(C(=O)CO)CC[C@H]2[C@@H]3CCC4=CC(=O)CC[C@]4(C)[C@H]3[C@@H](O)C[C@@]21C`, the Potency result is “inactive”.

With `Clc1nc(C(Cl)(Cl)Cl)c(Cl)c(Cl)c1Cl`, the Potency result was “inactive”.

For the molecule `CC(=O)Nc1ccn(C2COC(COC(=O)c3ccccc3)O2)c(=O)n1` (stereo not given), the Potency result is “inactive”.

Regarding `C[C@@H]1O[C@@H](OC[C@H]2O[C@@H](Oc3c(-c4ccc(O)c(O)c4)oc4cc(O)cc(O)c4c3=O)[C@H](O)[C@@H](O)[C@@H]2O)[C@H](O)[C@H](O)[C@H]1O`, the Potency result was “inactive”.

Regarding `O=CCCc1ccccc1`, the Potency result was “inactive”.

`O=[N+]([O-])c1ccc(NCCO)c(OCCO)c1`: the Potency result was “inactive”.

For `NCCCCCC(=O)O`, the Potency entry is “inactive”.

As to `Cc1cc2nc3ccc(=[N+](C)C)cc-3sc2cc1N`, the Potency entry was “inactive”.

For the molecule `O=CN1CCCCC1`, the Potency result is “inactive”.

As to `C=CC(=O)NC(C)C`, the Potency result was “inactive”.

In the case of `NCC[C@H](O)C(=O)N[C@@H]1C[C@H](N)[C@@H](O[C@H]2O[C@H](CN)[C@@H](O)[C@H](O)[C@H]2O)[C@H](O)[C@H]1O[C@H]1O[C@H](CO)[C@@H](O)[C@H](N)[C@H]1O`, the viability change, negative = cytotoxic was 0.2% [at 0.349 µM] (inactive).

(Values after PubChem BioAssay (Tox21).)
